Measured values from the supplement of paper PMC10849652.
Targets with a hit are over-represented here; the source holds about 7,900 in all. About 0.6% of all pairs of compound and target were hits.

Each target was assayed with CN(CCOC1=CC=C(C=C1)C[C@H]2C(=O)NC(=O)S2)C3=CC=CC=N3 (racemic) [rosiglitazone] (assay: log2 fold change, soluble protein after heating vs DMSO (PISA); higher = thermal stabilisation; K562 cells, 10 uM, 30 min; active = over 0.2 and 3.5 SD of the protein, either way, in both replicates (recomputed)).
How it was run: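 K562 cells at 2×10^6 cells/mL were given 10 μM compound for 30 min. Aliquots then went through 3 min of heating across 48°C-58°C, were pooled, and were extracted in PBS with 0.5% NP-40 at 4°C, and the supernatant after 21,000xg for 90 min was quantified by TMTpro 16plex LC-MS/MS with channel sums equalised. Thermal stability relative to control samples, from duplicates, is given as log2 fold change.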

Chain of UniProt Q8N4C8 (Q8N4C8 whole entry, looked up): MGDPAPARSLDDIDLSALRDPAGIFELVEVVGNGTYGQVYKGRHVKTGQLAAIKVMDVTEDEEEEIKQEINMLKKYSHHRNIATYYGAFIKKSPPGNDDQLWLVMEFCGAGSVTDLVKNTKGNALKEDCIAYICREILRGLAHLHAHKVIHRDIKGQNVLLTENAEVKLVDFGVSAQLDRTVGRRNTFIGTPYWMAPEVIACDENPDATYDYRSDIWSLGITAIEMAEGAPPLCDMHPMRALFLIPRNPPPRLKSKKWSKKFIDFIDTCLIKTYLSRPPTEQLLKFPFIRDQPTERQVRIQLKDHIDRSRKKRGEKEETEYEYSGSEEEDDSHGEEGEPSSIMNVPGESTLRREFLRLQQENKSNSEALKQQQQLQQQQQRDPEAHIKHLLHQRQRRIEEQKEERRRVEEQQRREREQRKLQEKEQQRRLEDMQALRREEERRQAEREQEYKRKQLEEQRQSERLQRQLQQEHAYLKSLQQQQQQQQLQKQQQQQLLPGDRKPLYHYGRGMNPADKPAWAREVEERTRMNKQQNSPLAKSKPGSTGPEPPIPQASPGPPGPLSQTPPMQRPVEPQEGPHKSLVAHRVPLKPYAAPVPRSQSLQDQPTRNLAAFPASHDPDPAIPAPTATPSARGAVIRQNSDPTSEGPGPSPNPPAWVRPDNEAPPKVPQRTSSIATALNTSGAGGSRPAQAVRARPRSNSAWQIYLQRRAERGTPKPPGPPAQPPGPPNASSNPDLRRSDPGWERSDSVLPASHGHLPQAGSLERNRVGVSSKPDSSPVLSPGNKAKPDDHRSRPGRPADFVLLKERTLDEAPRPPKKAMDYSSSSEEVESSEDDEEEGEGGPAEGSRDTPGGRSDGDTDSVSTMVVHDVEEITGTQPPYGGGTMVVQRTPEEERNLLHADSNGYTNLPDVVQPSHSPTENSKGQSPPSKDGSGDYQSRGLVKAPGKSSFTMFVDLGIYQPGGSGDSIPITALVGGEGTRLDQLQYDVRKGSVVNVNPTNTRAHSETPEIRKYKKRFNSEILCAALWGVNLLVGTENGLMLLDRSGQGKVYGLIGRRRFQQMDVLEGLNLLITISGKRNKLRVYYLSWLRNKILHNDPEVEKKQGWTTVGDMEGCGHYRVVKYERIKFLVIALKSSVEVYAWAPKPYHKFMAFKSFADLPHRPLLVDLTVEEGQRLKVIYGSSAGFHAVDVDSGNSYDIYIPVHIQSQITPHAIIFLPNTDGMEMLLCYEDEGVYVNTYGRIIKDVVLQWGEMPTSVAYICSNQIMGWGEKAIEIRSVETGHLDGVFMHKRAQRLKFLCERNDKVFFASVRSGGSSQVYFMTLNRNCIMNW
Chain of UniProt O14524 (O14524 whole entry, looked up): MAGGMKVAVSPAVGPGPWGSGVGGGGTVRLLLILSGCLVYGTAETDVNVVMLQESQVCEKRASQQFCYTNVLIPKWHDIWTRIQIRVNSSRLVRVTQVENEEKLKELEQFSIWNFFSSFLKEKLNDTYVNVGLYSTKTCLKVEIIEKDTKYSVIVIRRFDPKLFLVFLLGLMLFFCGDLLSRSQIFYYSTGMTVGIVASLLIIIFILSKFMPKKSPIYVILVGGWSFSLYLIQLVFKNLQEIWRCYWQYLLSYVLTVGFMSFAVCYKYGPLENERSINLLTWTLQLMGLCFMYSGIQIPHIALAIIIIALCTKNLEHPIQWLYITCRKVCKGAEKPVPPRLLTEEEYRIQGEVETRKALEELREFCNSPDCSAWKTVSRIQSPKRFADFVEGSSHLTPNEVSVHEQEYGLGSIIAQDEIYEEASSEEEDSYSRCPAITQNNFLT
Chain of UniProt Q9BW27 (Q9BW27 whole entry, looked up): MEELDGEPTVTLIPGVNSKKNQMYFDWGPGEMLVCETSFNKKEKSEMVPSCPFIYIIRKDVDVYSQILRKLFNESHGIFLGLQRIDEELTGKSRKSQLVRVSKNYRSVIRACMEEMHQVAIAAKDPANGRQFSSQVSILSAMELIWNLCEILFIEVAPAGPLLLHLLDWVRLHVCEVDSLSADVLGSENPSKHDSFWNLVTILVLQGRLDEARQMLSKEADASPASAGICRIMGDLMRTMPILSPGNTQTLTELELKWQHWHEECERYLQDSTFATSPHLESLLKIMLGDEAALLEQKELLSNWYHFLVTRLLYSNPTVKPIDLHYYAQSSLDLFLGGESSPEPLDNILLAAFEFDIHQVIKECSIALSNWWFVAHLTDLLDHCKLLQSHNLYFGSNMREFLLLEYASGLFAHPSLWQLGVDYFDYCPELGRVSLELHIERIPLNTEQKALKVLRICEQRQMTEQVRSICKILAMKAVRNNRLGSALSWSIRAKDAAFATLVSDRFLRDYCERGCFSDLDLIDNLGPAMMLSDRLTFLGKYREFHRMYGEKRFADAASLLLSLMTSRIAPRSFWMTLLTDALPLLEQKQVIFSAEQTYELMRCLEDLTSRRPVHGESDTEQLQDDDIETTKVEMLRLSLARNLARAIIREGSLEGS
Chain of UniProt Q15021 (Q15021 whole entry, looked up): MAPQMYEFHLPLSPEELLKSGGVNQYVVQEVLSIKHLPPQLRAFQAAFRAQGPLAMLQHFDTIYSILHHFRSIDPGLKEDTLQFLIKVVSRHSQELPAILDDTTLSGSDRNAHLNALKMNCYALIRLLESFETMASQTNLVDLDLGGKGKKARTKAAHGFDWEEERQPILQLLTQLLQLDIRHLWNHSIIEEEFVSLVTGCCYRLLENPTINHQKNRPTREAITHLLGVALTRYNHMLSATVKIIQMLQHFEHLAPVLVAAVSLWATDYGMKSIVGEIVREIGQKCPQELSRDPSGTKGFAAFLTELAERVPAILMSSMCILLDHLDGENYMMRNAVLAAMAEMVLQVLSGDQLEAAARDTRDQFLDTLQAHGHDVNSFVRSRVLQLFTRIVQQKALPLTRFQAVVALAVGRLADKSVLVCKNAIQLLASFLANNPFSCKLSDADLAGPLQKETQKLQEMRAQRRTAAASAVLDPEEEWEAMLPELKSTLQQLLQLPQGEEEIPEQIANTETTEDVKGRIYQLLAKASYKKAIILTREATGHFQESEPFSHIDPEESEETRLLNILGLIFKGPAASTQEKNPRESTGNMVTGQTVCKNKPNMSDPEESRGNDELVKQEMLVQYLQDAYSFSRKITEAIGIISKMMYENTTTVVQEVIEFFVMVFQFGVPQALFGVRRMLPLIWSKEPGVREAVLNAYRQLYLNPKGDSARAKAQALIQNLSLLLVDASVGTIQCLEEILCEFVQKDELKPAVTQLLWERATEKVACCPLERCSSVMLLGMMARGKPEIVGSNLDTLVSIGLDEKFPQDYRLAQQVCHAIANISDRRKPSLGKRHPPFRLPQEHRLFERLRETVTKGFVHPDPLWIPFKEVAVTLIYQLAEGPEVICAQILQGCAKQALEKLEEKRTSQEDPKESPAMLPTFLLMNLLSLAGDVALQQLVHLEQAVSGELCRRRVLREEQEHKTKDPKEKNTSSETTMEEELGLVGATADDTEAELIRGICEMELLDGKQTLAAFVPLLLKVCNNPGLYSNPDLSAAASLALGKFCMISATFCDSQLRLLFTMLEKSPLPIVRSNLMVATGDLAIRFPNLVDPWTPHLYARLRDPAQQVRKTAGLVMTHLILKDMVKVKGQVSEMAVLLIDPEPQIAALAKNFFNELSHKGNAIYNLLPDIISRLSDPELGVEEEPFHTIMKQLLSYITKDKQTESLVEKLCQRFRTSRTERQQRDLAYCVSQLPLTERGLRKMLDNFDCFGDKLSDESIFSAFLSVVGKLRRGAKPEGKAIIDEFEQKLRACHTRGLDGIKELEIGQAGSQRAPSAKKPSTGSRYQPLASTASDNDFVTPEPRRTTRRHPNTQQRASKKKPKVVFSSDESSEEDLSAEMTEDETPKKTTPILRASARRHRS
Chain of UniProt Q8NCF5 (Q8NCF5 whole entry, looked up): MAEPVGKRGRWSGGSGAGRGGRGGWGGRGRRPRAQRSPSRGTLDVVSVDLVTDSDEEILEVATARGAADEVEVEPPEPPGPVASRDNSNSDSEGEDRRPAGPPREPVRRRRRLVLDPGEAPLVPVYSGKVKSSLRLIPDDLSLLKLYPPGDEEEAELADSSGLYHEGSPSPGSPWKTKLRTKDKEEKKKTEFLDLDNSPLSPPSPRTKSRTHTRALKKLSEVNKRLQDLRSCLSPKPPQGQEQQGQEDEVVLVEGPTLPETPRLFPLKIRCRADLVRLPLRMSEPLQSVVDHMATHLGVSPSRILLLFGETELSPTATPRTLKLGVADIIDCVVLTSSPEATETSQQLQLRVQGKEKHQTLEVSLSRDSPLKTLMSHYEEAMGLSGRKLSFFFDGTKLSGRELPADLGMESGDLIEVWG
Chain of UniProt Q9ULX3 (Q9ULX3 whole entry, looked up): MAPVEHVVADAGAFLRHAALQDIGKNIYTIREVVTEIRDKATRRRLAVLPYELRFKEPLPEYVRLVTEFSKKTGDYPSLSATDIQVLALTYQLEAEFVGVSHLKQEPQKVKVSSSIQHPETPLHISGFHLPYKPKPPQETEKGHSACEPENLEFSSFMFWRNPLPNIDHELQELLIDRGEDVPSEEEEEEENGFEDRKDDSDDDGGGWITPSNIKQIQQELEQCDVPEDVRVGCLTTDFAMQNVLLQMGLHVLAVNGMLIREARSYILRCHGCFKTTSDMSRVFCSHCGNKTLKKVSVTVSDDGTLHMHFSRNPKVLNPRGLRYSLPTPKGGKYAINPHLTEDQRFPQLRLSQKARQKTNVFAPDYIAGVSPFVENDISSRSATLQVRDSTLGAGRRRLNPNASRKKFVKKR
Chain of UniProt P15559 (P15559 whole entry, looked up): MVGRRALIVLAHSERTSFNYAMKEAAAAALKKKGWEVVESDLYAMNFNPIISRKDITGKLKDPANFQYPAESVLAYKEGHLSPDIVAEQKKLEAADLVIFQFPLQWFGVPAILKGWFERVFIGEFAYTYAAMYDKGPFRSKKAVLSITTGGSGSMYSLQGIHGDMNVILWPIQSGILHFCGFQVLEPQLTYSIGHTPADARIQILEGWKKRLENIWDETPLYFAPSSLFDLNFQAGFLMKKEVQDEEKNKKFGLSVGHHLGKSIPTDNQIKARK

Target	log2 fold change
NOB1 (UniProt Q9ULX3)	0.026 (inactive)
MRPS25 (UniProt P82663)	-0.042 (inactive)
NACC1 (UniProt Q96RE7)	0.095 (inactive)
NEMP1 (UniProt O14524)	0.048 (inactive)
MTHFD1 (UniProt P11586)	0.024 (inactive)
OXSM (UniProt Q9NWU1)	0.02 (inactive)
MT-ATP6 (UniProt P00846)	0.502 (inactive)
OTUD4 (UniProt Q01804)	-0.013 (inactive)
MRPL50 (UniProt Q8N5N7)	-0.015 (inactive)
NFATC2 (UniProt Q13469)	0.191 (inactive)
NUP205 (UniProt Q92621)	0.041 (inactive)
MRPS24 (UniProt Q96EL2)	-0.026 (inactive)
MINK1 (UniProt Q8N4C8)	0.011 (inactive)
NUP85 (UniProt Q9BW27)	0.019 (inactive)
NOP56 (UniProt O00567)	-0.079 (inactive)
P4HA2 (UniProt O15460)	-0.126 (inactive)
NCAPH (UniProt Q15003)	0.024 (inactive)
MRPS15 (UniProt P82914)	0.032 (inactive)
NA, A0A096LPI6	-0.019 (inactive)
NQO1 (UniProt P15559)	0.013 (inactive)
NIBAN1 (UniProt Q9BZQ8)	0.055 (inactive)
MPHOSPH10 (UniProt O00566)	0.089 (inactive)
NCAPD2 (UniProt Q15021)	0.023 (inactive)
NFATC2IP (UniProt Q8NCF5)	0.041 (inactive)
